Data: PubChem BioAssay (EPA / NIEHS)
Records with an inconclusive call do not appear. Calls of active or inactive are those of the source. Rule for the calls: active = hit-call score of the fitted dose curve at least 0.9, where 1 is the maximum; inconclusive = response in the unintended direction; inactive = score below 0.9.

Legend:
[1] = molecular target: Estrogen receptor (Homo sapiens) (UniProt P03372); experiment: OT_ER_ERaERa_1440: Odyssey Thera (OT) 24-hour HEK293T Protein-Complementation Assay for Estrogen Receptor-alpha/-alpha Homodimer (AID 2283349);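 note: hits raise fluorescence above DMSO for agonists and antagonists alike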
Outline: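 Protein-fragment complementation between two human ERα ligand-binding domains (aa 310-547) in stably transfected HEK293T cells was monitored after 24 h treatment, using fluorescence intensity relative to vehicle controls.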

[2] = molecular target: Estrogen receptor (Homo sapiens) (UniProt P03372); experiment: OT_ER_ERaERa_0480: Odyssey Thera (OT) 8-hour HEK293T Protein-Complementation Assay for Estrogen Receptor-alpha/-alpha Homodimer (AID 2283351);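 note: rise in fluorescence from reassembled reporter fragments on ERα LBD homodimer in nucleus or whole cell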
Outline: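 Binding reporter in which dimerisation of ERα LBD (aa 310-547) fusions reconstitutes a fluorescent reporter in HEK293T cells. Compounds incubated 8 h; mean fluorescence intensity increase versus DMSO scored.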

[3] = molecular target: rat Mineralocorticoid Receptor (MR), Nr3c2 (gene 25672) (UniProt P22199); experiment: NVS_NR_rMR: NovaScreen (NVS) Nuclear Receptor Binding Assay for rat Mineralocorticoid Receptor (MR) (AID 2283355)
Description: NVS_NR_rMR is a biochemical, single-readout assay that uses extracted gene-proteins from Adrenalectomized rat brain supernatant in a tissue-based cell-free assay. Measurements were taken 24 hours after chemical dosing in a 96-well plate.NVS_NR_rMR is one of one assay component(s) measured or calculated from the NVS_NR_rMR assay. It is designed to make measurements of radioligand binding, a form of binding reporter, as detected with scintillation counting signals by Lysate-based radiodetection technology.Data from the assay component NVS_NR_rMR was analyzed into 1 assay endpoint. This assay endpoint, NVS_NR_rMR, was analyzed in the positive analysis fitting direction relative to DMSO as the negative control and baseline of activity. […] Furthermore, this assay endpoint can be referred to as a primary readout, because the performed assay has only produced 1 assay endpoint. […]
Binding assays used specific radioligands (tritiated, iodinated) with non-radioactive competitive displacement ligands in agonist or antagonist protocols (as indicated) and various reference compounds and inhibitors to titrate specific binding to receptors and transporters. Most enzyme assays (CYPs, kinases, phosphatases, proteases, HDACs) used recombinant protein and specific substrates (fluorescence mostly, some colorimetric and radioactive) and inhibitors, followed by a biochemical separation of substrate and product. […]

[4] = molecular target: T1, Estrogen receptor (Homo sapiens) + Estrogen receptor beta (Homo sapiens) (UniProt P03372+Q92731); experiment: OT_ER_ERaERb_0480: Odyssey Thera (OT) 8-hour HEK293T Protein-Complementation Assay for Estrogen Receptor-alpha/-beta Heterodimer (AID 2283352)
Outline: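 Fluorescence increase from reconstituted reporter fragments, quantified by laser scanning cytometer, reflects ER-alpha/ER-beta heterodimer formation in human HEK293T cells. Exposure 8 h; positive-direction fitting against DMSO vehicle.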

[5] = molecular target: T1, Estrogen receptor (Homo sapiens) + Estrogen receptor beta (Homo sapiens); experiment: OT_ER_ERaERb_1440: Odyssey Thera (OT) 24-hour HEK293T Protein-Complementation Assay for Estrogen Receptor-alpha/-beta Homodimer (AID 2283356);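 note: heteromer of ER alpha and ER beta binding domains; hits raise reporter fluorescence and both agonists and antagonists give an increase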
Outline: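 Fragment complementation between ER alpha (310-547) and ER beta (263-489) ligand-binding domains in HEK293T cells; signal read 24 h post-dosing by laser scanning cytometer. Gain of fluorescence relative to DMSO fitted.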

[6] = molecular target: Androgen Receptor/SRC-1 Co-activator, AR (gene 367) (UniProt P10275); experiment: OT_AR_ARSRC1_0960: Odyssey Thera (OT) 16-hour HEK293T Protein-Complementation Assay for Androgen Receptor/SRC-1 Co-activator (AID 2283353);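 note: actives raise the signal above DMSO so potency reflects increased AR and SRC-1 complex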
Outline: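 Interaction of AR with SRC-1 was followed by YFP fragment complementation in HEK293T cells after 16 h of dosing. Gain of nuclear-over-cytoplasmic 488 nm fluorescence against DMSO controls defined activity.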

[7] = molecular target: Androgen Receptor/SRC-1 Co-activator, AR (gene 367) (UniProt P10275); experiment: OT_AR_ARSRC1_0480: Odyssey Thera (OT) 8-hour HEK293T Protein-Complementation Assay for Androgen Receptor/SRC-1 Co-activator (AID 2283354);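 note: hits raise the complementation signal above DMSO so AC50 marks enhancers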
Outline: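 Measures AR/SRC-1 binding by Venus YFP fragment complementation in HEK293T stable lines at 8 h post-dose. Imaging quantifies the 488nm nucleus/cytoplasm ratio in ≥400 cells; DMSO defines baseline.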

Measured: AC50

Estrogen receptor (Homo sapiens), sequence (P03372 whole entry, looked up, the tested form may be a part): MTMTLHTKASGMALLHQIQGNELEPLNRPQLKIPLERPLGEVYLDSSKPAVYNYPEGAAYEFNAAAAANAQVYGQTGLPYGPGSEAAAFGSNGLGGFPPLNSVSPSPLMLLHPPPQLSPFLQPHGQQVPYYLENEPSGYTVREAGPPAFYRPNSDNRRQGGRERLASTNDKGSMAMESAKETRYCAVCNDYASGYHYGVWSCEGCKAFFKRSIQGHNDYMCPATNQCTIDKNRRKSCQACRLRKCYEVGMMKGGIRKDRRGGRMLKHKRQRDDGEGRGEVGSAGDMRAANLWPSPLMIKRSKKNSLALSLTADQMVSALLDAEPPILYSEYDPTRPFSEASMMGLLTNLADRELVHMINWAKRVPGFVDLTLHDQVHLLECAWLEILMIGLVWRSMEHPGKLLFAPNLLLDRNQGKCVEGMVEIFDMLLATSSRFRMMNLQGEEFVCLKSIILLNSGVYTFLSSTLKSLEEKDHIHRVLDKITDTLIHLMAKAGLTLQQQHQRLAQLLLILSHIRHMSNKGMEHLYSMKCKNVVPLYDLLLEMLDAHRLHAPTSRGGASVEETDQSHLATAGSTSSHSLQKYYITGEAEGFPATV
T1 sequence (P03372 whole entry, looked up, the tested form may be a part): as above
T1 sequence (Q92731 whole entry, looked up, the tested form may be a part): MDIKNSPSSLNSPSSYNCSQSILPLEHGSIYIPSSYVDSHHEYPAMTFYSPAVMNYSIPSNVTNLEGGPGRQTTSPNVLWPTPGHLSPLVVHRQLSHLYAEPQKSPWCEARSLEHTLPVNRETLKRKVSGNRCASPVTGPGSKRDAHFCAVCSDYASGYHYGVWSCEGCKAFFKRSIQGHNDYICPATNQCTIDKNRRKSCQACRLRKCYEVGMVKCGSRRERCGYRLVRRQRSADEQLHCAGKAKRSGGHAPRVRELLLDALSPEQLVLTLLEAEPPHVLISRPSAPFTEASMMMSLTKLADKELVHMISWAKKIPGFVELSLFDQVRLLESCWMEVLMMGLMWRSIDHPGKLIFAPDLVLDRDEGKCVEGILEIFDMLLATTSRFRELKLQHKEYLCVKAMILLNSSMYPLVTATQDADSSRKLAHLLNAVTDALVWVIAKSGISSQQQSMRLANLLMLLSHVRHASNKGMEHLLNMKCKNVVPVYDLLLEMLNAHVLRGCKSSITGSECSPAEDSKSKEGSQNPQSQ
Androgen Receptor/SRC-1 Co-activator, AR (gene 367), sequence (P10275 whole entry, looked up, the tested form may be a part): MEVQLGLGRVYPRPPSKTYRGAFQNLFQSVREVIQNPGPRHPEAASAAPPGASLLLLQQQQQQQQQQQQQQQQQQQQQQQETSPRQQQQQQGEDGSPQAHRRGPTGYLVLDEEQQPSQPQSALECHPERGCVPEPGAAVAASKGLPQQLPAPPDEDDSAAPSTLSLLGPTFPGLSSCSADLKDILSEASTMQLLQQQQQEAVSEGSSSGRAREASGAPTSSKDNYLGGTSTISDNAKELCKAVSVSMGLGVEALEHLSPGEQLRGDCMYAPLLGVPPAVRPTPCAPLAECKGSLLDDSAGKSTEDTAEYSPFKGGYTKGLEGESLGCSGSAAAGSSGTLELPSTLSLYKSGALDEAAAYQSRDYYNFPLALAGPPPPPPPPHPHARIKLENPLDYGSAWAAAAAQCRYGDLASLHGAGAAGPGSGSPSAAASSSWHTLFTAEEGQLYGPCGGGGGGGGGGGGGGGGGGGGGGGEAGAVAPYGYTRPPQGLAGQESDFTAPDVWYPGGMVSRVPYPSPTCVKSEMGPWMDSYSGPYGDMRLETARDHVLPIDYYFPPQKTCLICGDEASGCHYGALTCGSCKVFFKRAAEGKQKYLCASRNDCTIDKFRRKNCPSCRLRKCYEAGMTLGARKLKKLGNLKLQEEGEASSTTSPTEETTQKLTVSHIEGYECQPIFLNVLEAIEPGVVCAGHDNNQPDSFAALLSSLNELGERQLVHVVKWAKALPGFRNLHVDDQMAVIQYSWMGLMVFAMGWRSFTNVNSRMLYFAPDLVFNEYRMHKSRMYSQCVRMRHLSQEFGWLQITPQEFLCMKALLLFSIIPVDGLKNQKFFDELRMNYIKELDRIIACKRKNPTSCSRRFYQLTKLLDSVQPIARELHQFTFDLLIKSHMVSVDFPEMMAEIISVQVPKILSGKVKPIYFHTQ
rat Mineralocorticoid Receptor (MR), Nr3c2 (gene 25672), sequence (P22199 whole entry, looked up): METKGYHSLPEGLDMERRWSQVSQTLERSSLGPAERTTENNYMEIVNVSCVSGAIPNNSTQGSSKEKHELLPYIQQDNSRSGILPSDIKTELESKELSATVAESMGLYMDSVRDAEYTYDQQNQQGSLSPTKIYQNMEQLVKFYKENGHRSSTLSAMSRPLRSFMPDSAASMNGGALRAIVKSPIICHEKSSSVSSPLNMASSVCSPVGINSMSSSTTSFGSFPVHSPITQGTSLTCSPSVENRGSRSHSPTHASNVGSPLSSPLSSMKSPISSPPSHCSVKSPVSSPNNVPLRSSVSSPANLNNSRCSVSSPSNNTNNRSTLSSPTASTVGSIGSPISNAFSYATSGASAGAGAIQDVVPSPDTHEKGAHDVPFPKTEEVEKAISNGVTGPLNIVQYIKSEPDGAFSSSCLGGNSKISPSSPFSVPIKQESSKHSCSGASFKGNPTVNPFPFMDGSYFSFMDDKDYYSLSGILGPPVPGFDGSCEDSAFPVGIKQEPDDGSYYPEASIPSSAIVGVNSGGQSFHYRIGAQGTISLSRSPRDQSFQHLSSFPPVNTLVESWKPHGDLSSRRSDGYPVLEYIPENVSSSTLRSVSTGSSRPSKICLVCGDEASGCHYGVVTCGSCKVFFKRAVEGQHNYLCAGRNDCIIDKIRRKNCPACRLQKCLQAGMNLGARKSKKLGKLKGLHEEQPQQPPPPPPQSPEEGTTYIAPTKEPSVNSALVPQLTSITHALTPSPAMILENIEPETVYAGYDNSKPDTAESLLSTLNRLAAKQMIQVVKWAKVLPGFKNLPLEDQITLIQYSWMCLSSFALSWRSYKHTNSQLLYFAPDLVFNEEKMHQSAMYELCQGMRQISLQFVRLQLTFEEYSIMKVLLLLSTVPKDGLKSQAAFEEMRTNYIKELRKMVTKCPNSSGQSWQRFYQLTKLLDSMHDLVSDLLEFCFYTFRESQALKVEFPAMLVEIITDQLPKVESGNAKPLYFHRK

O=C(O)C(Cl)Cl
inactive: [1] | [2]

CN(C)C(=O)Cl
inactive: [1]

CCOP(=S)(NC(C)C)Oc1ccccc1C(=O)OC(C)C (centres undefined)
inactive: [3]

Cc1ccc(O)cc1C
inactive: [1] | [2] | [4] | [5]

CCOP(=S)(OCC)SCSCC
inactive: [1] | [2] | [4] | [5]

O=NN1CCCC1
active: [1] 12.1 µM
inactive: [2] | [4] | [5]

CCCCOCCOP(=O)(OCCOCCCC)OCCOCCCC
inactive: [1] | [2] | [5]

FC(F)(F)c1ccc(Cl)cc1
inactive: [2] | [5]

CCOC(=O)c1ccccc1N
inactive: [1] | [2] | [4] | [5]

Nc1ccc2ccccc2c1
inactive: [1] | [2] | [4] | [5]

CCNc1nc(Cl)nc(NC(C)(C)C)n1
inactive: [1] | [2] | [4] | [6] | [7] | [5]

O=C(O)C1C(C(=O)O)C2(Cl)C(Cl)=C(Cl)C1(Cl)C2(Cl)Cl (centres undefined)
inactive: [1] | [2] | [4] | [5]

CCOP(=S)(Oc1ccc([N+](=O)[O-])cc1)c1ccccc1 (centres undefined)
inactive: [1]
active: [2] 14.8 µM | [4] 19.2 µM | [5] 14.1 µM

c1cc2c3c(cccc3c1)CC2
inactive: [1] | [2] | [4] | [6] | [5]

Cc1ccc([N+](=O)[O-])cc1C
inactive: [1] | [4] | [5]

O=[N+]([O-])c1ccccc1
inactive: [1] | [2] | [4] | [5]

O=S1(=O)OCC2C(CO1)C1(Cl)C(Cl)=C(Cl)C2(Cl)C1(Cl)Cl (centres undefined)
inactive: [1] | [2] | [4]
active: [5] 86.8 µM

CCOS(=O)(=O)OCC
inactive: [1] | [2] | [4] | [5]

O=C(CBr)OCc1ccccc1
inactive: [1] | [2] | [4] | [5]

CCN(CC)c1ccccc1
inactive: [1] | [2] | [4] | [6] | [7] | [5]

COC(N)=O
inactive: [1] | [2] | [4] | [5]

CCCCC(CC)COP(=O)(Oc1ccccc1)Oc1ccccc1 (centres undefined)
inactive: [1] | [2] | [6] | [7]
active: [4] 12.2 µM | [5] 50 µM

CC(C)(C)N(NC(=O)c1ccc(Cl)cc1)C(=O)c1ccccc1
inactive: [1] | [6] | [7] | [5]

CC(Cc1ccc(OCC(=O)O)cc1)NCC(O)c1csc(C(F)(F)F)n1 (centres undefined)
inactive: [1] | [2] | [5]

CCC1(c2ccccc2)C(=O)N=C(O)NC1=O (centres undefined)
inactive: [1] | [4]

CCOc1ccc(C(C)(C)COCc2cccc(Oc3ccccc3)c2)cc1
inactive: [1] | [4] | [5]

c1ccc2c(c1)Nc1ccccc1S2
inactive: [1] | [2] | [4] | [5]

O=c1ssc(Cl)c1Cl
inactive: [1] | [2]

Nc1cc2c3c(c1)C(c1ccccc1)=N[C@@H](NC(=O)c1cccnc1)C(=O)N3CC2
inactive: [1] | [2] | [5]

CCCCC(CC)COC(=O)c1c(Br)c(Br)c(Br)c(Br)c1C(=O)OCC(CC)CCCC (centres undefined)
inactive: [1] | [2] | [4] | [5]

O=P(Oc1ccccc1)(Oc1ccccc1)Oc1ccccc1
active: [1] 12.4 µM | [2] 12.1 µM | [4] 12.2 µM | [5] 12.4 µM

CSC(C)(C)C=NO
active: [3] 4.44 µM
inactive: [1] | [2]

c1nc[nH]n1
inactive: [1] | [2] | [4] | [5]

Cc1ccc(N)cc1N
inactive: [1] | [2] | [4] | [5]

OCC1CO1 (centres undefined)
inactive: [1] | [2]

O=C(O)CF
inactive: [1] | [2] | [4] | [5]
